Compounds with a hit are over-represented: about 6.3% of the library has one in this group of screens.
HepG2 tox = kills HepG2 cells in TGF-b inhibitor counter-screen; HepG2 CAGA-GFP viability, ATP luminescence, 18 h; Potency, µM (top dose mostly 46.1 µM), inactives show at the top dose activity change, negative = cytotoxicity, usual class: cytotoxic; hit rate 0.76% among 410,000
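CellTiter-Glo luminescence gave cytotoxicity after 18 hours at 37 degrees C. The cells were HepG2 CAGA-GFP in 1% FBS DMEM, stimulated with 500 pg/mL TGF-beta after compound addition. %Activity was normalised to no-cell wells (complete cell-killing) and DMSO (no toxicity), and curves were fitted and classified.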
VP16 counter = Gal4-VP16 reporter inhibition counter-screen; Drosophila S2 Gal4-VP16 UAS-luciferase, luminescence, 20 h; Potency, µM (titrated, usually from 53.6 µM), for inactives: at the top dose activity, negative = inhibition, usual class: inhibitors; hit rate 3.5% among 310,000;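 note: Gal4-VP16 expression switched on by copper sulfate through the metallothionein promoter; % is set by controls: 0 for no effect and ±100 for the full control effect; nearly all actives have a fitted effect of over 50% in size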
S2 tox = reduces viability in counter-screen for ATXN expression inhibitors | S2 cells (HEK-293 line with an ATXN2-luciferase reporter) viability, CellTiter-Fluor protease fluorescence, 24 h | Potency, µM (top dose mostly 56.7 µM), actives largely listed as cytotoxic | hit rate 0.49% among 400,000; note: nearly all actives have a fitted effect of over 40% in size
TGFb SMAD3 inh = inhibitors of TGF-b signaling; Potency, µM (doses to about 46.1 µM), inactives show at the highest dose activity, negative = inhibition, actives largely listed as inhibitors; HepG2 CAGA-GFP TGF-b/SMAD3 reporter, GFP fluorescence, 18 h; TGF-beta stimulated, 500 pg/mL final; hit rate 1.2% among 410,000; note: % is set by controls: 0 for no effect and ±100 for the full control effect; nearly all actives have a fitted effect of over 65% in size
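Inhibition of TGF-beta-driven CAGA-GFP reporter expression in HEPG2 cells is measured by cellular GFP fluorescence after 18 h stimulation with 500 pg/mL recombinant TGF-beta in 1% FBS medium at 37 degrees C.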
RORg inh = blocks mouse ROR gamma transcriptional activity; hit rate 5.4% among 310,000; Drosophila S2 Gal4-RORgamma UAS-luciferase reporter, 20 h; P51450; Potency, µM (series often up to 53.6 µM), without a hit: at the top dose activity change, negative = inhibition, most hits filed as inhibitors; note: % is set by controls: 0 for no effect and ±100 for the full control effect; nearly all actives have a fitted effect of over 60% in size
Target sequence (P51450 whole entry, looked up, the tested form may be a part): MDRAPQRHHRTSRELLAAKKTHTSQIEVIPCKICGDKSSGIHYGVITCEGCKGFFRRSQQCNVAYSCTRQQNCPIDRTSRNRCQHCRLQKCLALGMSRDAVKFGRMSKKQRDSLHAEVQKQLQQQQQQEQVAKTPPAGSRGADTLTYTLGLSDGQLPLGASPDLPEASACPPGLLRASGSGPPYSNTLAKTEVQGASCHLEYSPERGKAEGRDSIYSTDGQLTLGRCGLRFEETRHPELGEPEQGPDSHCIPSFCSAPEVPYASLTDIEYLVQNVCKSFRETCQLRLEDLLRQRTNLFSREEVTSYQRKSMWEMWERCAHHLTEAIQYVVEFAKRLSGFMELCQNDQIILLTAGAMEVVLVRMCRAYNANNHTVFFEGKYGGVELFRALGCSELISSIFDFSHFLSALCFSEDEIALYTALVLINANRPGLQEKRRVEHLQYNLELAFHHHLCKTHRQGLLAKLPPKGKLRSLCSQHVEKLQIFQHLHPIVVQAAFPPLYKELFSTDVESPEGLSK
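Compounds are pin-transferred onto Drosophila Schneider cells expressing a copper-inducible Gal4–ROR gamma transactivation domain fusion. After 1 hr, copper sulfate is added to 700 uM final; luciferase is read 20 hr later.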
ATXN2 expr inh = inhibitors of ATXN2 expression | HEK-293 ATXN2-luciferase reporter, luminescence, 24 h | Potency, µM (doses to about 57 µM), for the others: top-dose activity change, negative = inhibition, actives largely listed as inhibitors | hit rate 0.72% among 360,000; note: % is set by controls: 0 for no effect and ±100 for the full control effect; nearly all actives have a fitted effect of over 55% in size
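qHTS (up to 57 uM final) was run with 24 h compound exposure of reporter cells at 37 °C. Each well was multiplexed: SteadyGlo luminescence measured ATXN2-luciferase expression after a fluorogenic Gly-Phe-AFC viability readout (25 uM final).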
* hit, by the source's call; i = inactive; u = inconclusive; x = no result shown; [ ] = remark or other dose. Calls come from the whole dose curve; as a rule, active = well fitted curve in the direction sought with a large enough effect; inconclusive = small, poorly fitted or top-dose-only effect, or another doubt; inactive = no such curve, though single readings can be large; an effect the other way counts as inactive or inconclusive. Potency is the fitted concentration of half-maximal effect.

SMILES	HepG2 tox	VP16 counter	S2 tox	TGFb SMAD3 inh	RORg inh	ATXN2 expr inh
CCN(CC)CCOc1ccc(C(=C(Cl)c2ccccc2)c2ccccc2)cc1	x	x	x	x	x	7.3%
COCc1nnc(NC(=O)CSCc2ccccc2)s1	0.0%	-16.9%	i	10.3%	11.2µM*	1.1%
Cc1ccc(N=Cc2cc(Cc3ccccc3Cl)cc([N+](=O)[O-])c2O)c(O)c1	-24.7%	4.47µM*	u	u	6.31µM*	u
CC(=O)Nc1cccc(Oc2nc(NC(C)C)nc3cc(-c4ccccc4)sc23)c1	-42.0%	x	u	u	x	u
Cc1cc(NC(=O)CN2C(=O)/C(=C/c3cccc(Br)c3)SC2=S)no1	1.4%	2.5%	i	2.2%	-38.3%	-6.2%
Cc1ccc(C)c(NC(=S)NCCSc2ccc(Cl)cc2)c1	-5.3%	5.01µM*	i	u	2.51µM*	-22.7%
O=C(NCc1cccc(Br)c1)c1cccn1-c1nnc(N2CCCCC2)s1	-25.1%	x	u	u	x	u
CCCCc1ccc(NC(=S)Nc2cccnc2)cc1	-4.6%	12.6µM*	i	1.9%	12.6µM*	19.9%
COc1ccc(N2CCN(C(=O)COC(=O)CC(NC(N)=O)c3ccc(Cl)cc3)CC2)cc1 (centres undefined)	-4.9%	x	i	4.9%	x	x
CCC(C)N(C(=O)CSc1nc(-c2cccs2)nc2ccccc12)C1CCS(=O)(=O)C1 (centres undefined)	6.0%	x	i	u	x	13.2%
Cc1cccc(C#CC2=CC(=O)CC(C)(C)C2)c1	-24.6%	x	u	3.3%	x	17.4%
Cc1oc(-c2ccc3c(c2)OCCO3)cc1C(=O)NCC(=O)O	-7.6%	u	i	-9.8%	7.08µM*	-37.3%
Cc1ccc(-n2cc(-c3ccc([N+](=O)[O-])cc3)[nH]c2=S)c(C)c1	-13.9%	6.31µM*	i	u	1.26µM*	13.4%
O=C(/C=C/Nc1ccc(Br)cc1F)c1ccccc1	-1.5%	5.62µM*	i	-5.2%	3.98µM*	-56.0%
COc1cccc(NC(=O)Cn2cc(C(=O)c3ccco3)c3ccccc32)c1	-4.0%	x	u	u	x	-9.4%
COc1ccc(-c2csc3nc(-c4ccc(F)cc4)oc(=O)c23)cc1	-1.3%	x	x	-7.3%	x	x
COc1ccc(S(=O)(=O)N(CC(=O)N(C)Cc2ccccc2)c2ccc(Cl)cc2)cc1	-31.7%	x	i	-9.5%	x	0.0%
Cc1ccc(NC(=O)c2cnn3c2NC(=C2CC2)C=C3C(F)F)cc1	10.0%	x	x	18.0%	x	x
S=C(NC1CCCCCC1)NC1CCCC1	-4.0%	10µM*	i	-7.6%	1.58µM*	x
CNC(=S)Nc1cccc(Cl)c1C	-1.2%	u	i	-2.0%	12.6µM*	-0.3%
NC(=S)Cc1nc(-c2ccccc2)cs1	-16.3%	8.91µM*	i	u	11.2µM*	9.3%
CC(=O)NC(c1ccccc1)c1cc([N+](=O)[O-])c2cccnc2c1O (centres undefined)	3.3%	-27.7%	u	u	7.94µM*	u
Cc1ccc2c(/C=C/c3ccc(N(C)C)cc3)c(C)cnc2c1	-39.0%	x	x	u	x	x
COc1ccc(C(c2c(C)[nH]n(C(N)=S)c2=O)C(C#N)C#N)cc1 (centres undefined)	-0.7%	4.47µM*	i	u	4.47µM*	-2.4%
CCc1ccc(/C=C2\SC(=S)N(CCCC(=O)Nc3ccccn3)C2=O)cc1	10.9%	1.41µM*	u	u	0.282µM*	4.47µM*
SMILES	HepG2 tox	VP16 counter	S2 tox	TGFb SMAD3 inh	RORg inh	ATXN2 expr inh
CCOc1ccc(NC(=O)CC2C(=O)N(c3ccccc3)C(=O)N2Cc2cccc(OC)c2)cc1 (centres undefined)	-17.9%	x	x	1.2%	x	x
CN1CCN(C(=O)CCN2C(=O)/C(=C\c3ccccc3F)SC2=S)CC1	-72.6%	-16.8%	u	u	5.62µM*	0.3%
O=C(CC(=O)Nc1ccccn1)Nc1ccccn1	-17.6%	-2.0%	i	2.0%	10.3%	-4.8%
C=CC[N@@+]12CC[C@@]34c5ccccc5N5/C=C6/[C@H]7C[C@H]8[C@@]9(CC[N@@+]8(CC=C)C/C7=C/CO)c7ccccc7N(/C=C(/[C@@H](C[C@@H]31)/C(=C\CO)C2)[C@H]54)[C@@H]69	x	x	i	x	x	x
COC(=O)[C@@H]1C[C@H]1[C@@H](NC(=O)c1cc(C)nn1C)c1ccccc1	x	8.0%	x	x	-4.7%	x
C=C(C)CN(Cc1ccccc1)C(=S)Nc1ccccc1	-0.9%	u	i	2.9%	u	-7.3%
CCOCCCN(C)C1CCN(C(=O)c2oc3ccccc3c2NC(=O)c2cccc([N+](=O)[O-])c2)CC1	-6.8%	1.7%	i	-0.5%	-17.2%	-25.6%
CCNc1nc(ON=C(C)C)nc(N(C)C)n1	1.6%	0.3%	u	u	14.1µM*	1.3%
COC(=O)CSCC(=O)Nc1nnc(-c2cccc(C)c2)s1	-1.9%	-28.7%	u	1.9%	12.6µM*	x
O=C(N/N=C/C=C/c1ccc2c(c1)OCO2)c1ccc([N+](=O)[O-])cc1	-14.1%	10µM*	i	0.0%	2µM*	u
CCOC(=O)N1CCN(c2ncnc3scc(-c4ccc(Cl)cc4)c23)CC1	-26.2%	-1.2%	i	15.8µM*	25.1%	x
S=C(c1cn(Cc2ccccc2)c2ccccc12)N1CCOCC1	19.9%	-15.1%	i	43.5%	11.2µM*	-25.1%[11.3 µM]
COc1cc2c(cc1OC)C1O[C@](CCCCN3C(=O)c4ccccc4C3=O)(C2)OC2=C1C(=O)OC1(CCCCC1)C2	x	-4.1%[10 µM]	x	x	21.2%[10 µM]	x
Cc1ccccc1OCCn1c(=S)[nH]c2ccccc21	-8.5%	4.47µM*	i	-13.1%	2.51µM*	2.4%
COc1ccccc1CCNCc1ccc(OC)c(OCc2ccccc2)c1	-65.4%	-8.9%[0.365 µM]	u	0.5%	u	u
Cn1c(SCC(=O)NNC(=O)Nc2ccccc2)nnc1-c1ccccc1	-36.0%	3.8%	i	0.7%	-5.6%	2.9%
COc1ccc2c(c1[N+](=O)[O-])CCC/C2=N/OC(=O)c1cccc2ccccc12	-7.8%	14.1µM*	u	-2.3%	-23.2%	-11.4%
CCCCC[C@H](O)/C=C/C=C/C=C/[C@@H](O)C/C=C\CCCC(=O)O	x	-12.9%	x	x	-40.0%	x
CCc1c(O)c(/C(C)=N\O)c(=O)n(-c2ccccc2)c1-c1ccccc1	-16.0%	35.5µM*	i	1.7%	u	-7.4%
CC(C)C[C@H](NC(=O)c1nc[nH]c1C(=O)N1CCN(C(=O)OC(C)(C)C)CC1)C(=O)OC(C)(C)C	-29.3%	u	i	-30.5%	2.82µM*	-29.7%
Cc1oc(-c2ccc(Cl)cc2)nc1CS(=O)CC(=O)NCc1ccccc1 (centres undefined)	-12.9%	0.9%	i	-14.0%	-12.1%	-12.5%
O=C(Nc1ccc(Oc2ccc(NC(=O)Nc3ccccc3Cl)cc2)cc1)Nc1ccccc1Cl	8.9%	u	i	0.0%	2.51µM*	-29.0%
COc1ccc(-c2nn(C)c3sc(C(=O)N4CCN(c5cccc(C)c5C)CC4)cc23)cc1OC	0.9%	x	i	37.1%	x	2.5%
Cc1ccc(N(C(=O)Cc2cccs2)C(C(=O)NC2CCCCC2)c2ccccn2)cc1C (centres undefined)	-52.8%	-10.6%	28.2µM*	u	36.1%	-16.6%
COc1ccc(C(=O)Nc2ncnc3nc[nH]c23)cc1	4.9%	x	x	-4.3%	x	x

Bioassay records (PubChem)
